Screens as filed in PubChem BioAssay.
A selection: hits, their analogues and other compounds. The true share with any hit is near 4%.
Beta cell apopt: inhibitors of cytokine-induced beta cell apoptosis, primary screen, luminescence; INS-1E cytokine-induced death, ATP luminescence, 48 h; percent of positive-control rescue, neutral wells zero; protection from apoptosis, % (test concentration not listed); 300,000 compounds, 0.8% hits; AID 435005, 2010;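 active = Every replicate reaches about 75%, or at least half do and their mean reaches it too, limit read from the data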;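 also: higher means more ATP so stronger rescue from cytokine killing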
697 NFkB inh: inhibitors of PMA/ionomycin-induced NF-kB reporter, 697 cells, primary screen, B-cell NF-kB inhibitor project, cell-based, luminescence, uHTS; 697 B-cell NF-kB luciferase reporter, 16 h; 330,000 compounds, 0.33% hits; inhibition, % at 4 µM; in the data active = inhibition above about 35%
Gli-Sufu block: Gli-Sufu pathway antagonists, primary screen, luciferase luminescence, Sufu-KO-LIGHT cells, uHTS; Sufu-KO-LIGHT fibroblasts, Gli luciferase reporter luminescence; 340,000 compounds, 0.74% hits; inhibition, % at 5 µM;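 active = inhibition above about 55%, limit read from the data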
Mdm2-MdmX inh: inhibitors of human Mdm2-MdmX association, primary screen, cell-based, luminescence, split luciferase, SaOS-2, uHTS | inhibition, % at 8 µM | SaOS-2 split-luciferase Mdm2/MdmX complementation | 330,000 compounds, 3% hits | AID 485346, 2010 | Protein Mdm4 (Homo sapiens) + E3 ubiquitin-protein ligase Mdm2 (Homo sapiens), …;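 active = inhibition of at least 50% at 8 µM in the primary screen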
Target sequence (O15151 whole entry, looked up): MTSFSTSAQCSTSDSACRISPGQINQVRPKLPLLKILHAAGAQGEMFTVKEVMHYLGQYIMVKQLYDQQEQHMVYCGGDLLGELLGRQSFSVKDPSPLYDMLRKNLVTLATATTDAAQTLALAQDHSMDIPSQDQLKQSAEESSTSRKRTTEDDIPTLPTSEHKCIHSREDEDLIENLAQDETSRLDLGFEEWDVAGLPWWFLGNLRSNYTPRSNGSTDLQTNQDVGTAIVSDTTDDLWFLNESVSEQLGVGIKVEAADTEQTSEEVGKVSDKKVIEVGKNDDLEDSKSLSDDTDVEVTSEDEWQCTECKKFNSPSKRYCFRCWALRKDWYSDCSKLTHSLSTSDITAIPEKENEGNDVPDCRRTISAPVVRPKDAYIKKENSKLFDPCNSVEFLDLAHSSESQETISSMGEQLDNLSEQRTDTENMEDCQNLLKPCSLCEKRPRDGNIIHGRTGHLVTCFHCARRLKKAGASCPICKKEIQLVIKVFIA
Target sequence (Q00987 whole entry, looked up): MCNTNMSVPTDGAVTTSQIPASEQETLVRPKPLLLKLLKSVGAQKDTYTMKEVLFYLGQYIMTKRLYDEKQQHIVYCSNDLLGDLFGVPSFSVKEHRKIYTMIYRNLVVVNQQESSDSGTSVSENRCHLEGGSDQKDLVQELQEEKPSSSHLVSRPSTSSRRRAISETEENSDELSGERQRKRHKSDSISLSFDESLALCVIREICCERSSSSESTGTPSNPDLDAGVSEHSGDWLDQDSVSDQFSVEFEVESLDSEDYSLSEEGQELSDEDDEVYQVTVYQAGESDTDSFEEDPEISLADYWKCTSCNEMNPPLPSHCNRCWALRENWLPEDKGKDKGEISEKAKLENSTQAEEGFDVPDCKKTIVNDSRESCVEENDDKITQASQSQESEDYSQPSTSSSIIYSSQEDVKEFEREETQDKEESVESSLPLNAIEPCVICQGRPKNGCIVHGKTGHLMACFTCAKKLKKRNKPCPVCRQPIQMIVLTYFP
Jurkat NFkB inh: inhibitors of induced NF-kB luciferase reporter, primary screen, TCR NF-kB activation inhibitor project, cell-based, luminescence, uHTS; Jurkat, PMA/ionomycin-induced NF-kB luciferase reporter; inhibition, % at 4 µM; AID 435003, 2010; 330,000 compounds, 0.53% hits; in the data active = inhibition above about 50%
Mdm2-MdmX conf: Mdm2-MdmX complex disruptors, retested hits, confirmation, luminescence, single concentration. inhibition, % at 8 µM. Mdm2-MdmX binding, luminescent assay. shares compounds with Mdm2-MdmX inh. AID 489028, 2010. 10,000 compounds, 55% hits; in the data active = inhibition above about 40%
Full FLuc ctr: full-length luciferase signal inhibition, confirmation, counter-screen for Mdm2/MdmX interaction inhibitor project, cell-based, single concentration, SaOS-2; shares compounds with Mdm2-MdmX inh; SaOS-2 full-length luciferase counterscreen, luminescence; inhibition, % at 8 µM; 6,200 compounds, 77% hits; AID 504607, 2011;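 active = mean inhibition at 8 µM reaching about 37%, which flags the compound as non-specific, limit read from the data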;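 also: p53-null SaOS-2 cells with luciferase driven by a doxycycline-inducible promoter; compound on cells about two nights before reading with doxycycline added after day one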
Of the large screens only hits and unclear results are named; the others gave an inactive call (follow-up assays come after a bar, where shown).

c1ccc(CNc2nc(NCc3ccccc3)c3ccccc3n2)cc1	Beta cell apopt 114, Mdm2-MdmX inh 100 | Mdm2-MdmX conf 75 | Full FLuc ctr 51
O=C(COC(=O)c1cnccn1)NCc1ccc2c(c1)OCO2	none
CC(=O)c1ccc(OCCCC(=O)Nc2cccc(-c3nn[nH]n3)c2)cc1	none
Cc1ccc(NC(=O)c2ccc3ccccc3n2)cc1S(=O)(=O)N(C)C	none
O=C(CCCN1C(=O)/C(=C\c2cccs2)SC1=S)Nc1cccnc1	Mdm2-MdmX inh 78 | Mdm2-MdmX conf 80 | Full FLuc ctr inactive
COc1cc2c(-c3ccc4cc[nH]c4c3)c(-c3ccc(C#N)cc3)oc(=O)c2cc1OC	Mdm2-MdmX inh 59 | Mdm2-MdmX conf inactive | Full FLuc ctr 52
O=C(/C=C/c1ccc(Br)cc1)c1ccc(NC2=NCCCS2)cc1	Mdm2-MdmX inh 101 | Mdm2-MdmX conf inactive | Full FLuc ctr 77
CCOC(=O)c1c(C)[nH]c(C(=O)COC(=O)[C@H](C)N2C(=O)C3CCCCC3C2=O)c1C (some centres undefined)	none (no result: Beta cell apopt, 697 NFkB inh, Mdm2-MdmX inh, Jurkat NFkB inh)
COc1ccc(C(C(=O)NC2CCCC2)N(C(=O)c2snc(-c3ccc(F)cc3)c2N)c2ccc(F)cc2)cc1 (centres undefined)	Mdm2-MdmX inh 57 | Mdm2-MdmX conf inactive
O=C(N/N=C/c1cc(Br)c(Br)o1)c1ccc2c(c1)OCCO2	none
O=C1c2ccccc2-c2onc3ccc(Oc4ccccc4)c1c23	Mdm2-MdmX inh 96 (no result: Beta cell apopt) | Mdm2-MdmX conf 63 | Full FLuc ctr 51
COc1cc2c(cc1OC)CN(S(=O)(=O)c1ccc(Cl)nc1)CC2	none (no result: Beta cell apopt)
CCOc1cc(/C=C(/C#N)C(=O)Nc2ccc(O)cc2)cc(Br)c1O	Mdm2-MdmX inh 69.7 | Mdm2-MdmX conf 62.5 | Full FLuc ctr 86.3
CCOc1cc(/C=N/NC(=O)N/N=C/c2ccc(O)c(OCC)c2)ccc1O	Mdm2-MdmX inh 59.7 | Mdm2-MdmX conf 48.5 | Full FLuc ctr 80.6
O=C(N1CCOCC1)N1CCN(S(=O)(=O)c2ccc(F)cc2)CC1	none
CCOc1ccccc1NC(=O)CCCc1nc2ccccc2c(=O)[nH]1	Mdm2-MdmX inh 65 | Mdm2-MdmX conf 49 | Full FLuc ctr 56
CCOC(=O)C(C(=O)OCC)C(C(=O)OCC)N1CCOCC1 (centres undefined)	Mdm2-MdmX inh 100 (no result: Beta cell apopt) | Mdm2-MdmX conf inactive
COc1ccc(-c2nnn(CC(=O)N(CCCO)C(C(=O)NC3CCCC3)c3ccc(F)cc3)n2)cc1 (centres undefined)	none
CCOc1ccc(C(=O)Nc2cc(C)c3c(=O)oc4ccccc4c3n2)cc1	Mdm2-MdmX inh 65 | Mdm2-MdmX conf inactive
CC(C)(C)n1nc(-c2ccc(F)cc2)c2c(N)ncnc21	Mdm2-MdmX inh 59 | Mdm2-MdmX conf 55 | Full FLuc ctr 50
COc1cc(NC(=O)c2cc3cccc(OC)c3o2)cc(C(=O)Nc2cccc(C(F)(F)F)c2)c1	Mdm2-MdmX inh 59 | Mdm2-MdmX conf 56 | Full FLuc ctr 41
COc1ccc([N+](=O)[O-])c(S(=O)(=O)c2ccc(Cl)cc2)n1	Beta cell apopt 83, Mdm2-MdmX inh 97 | Mdm2-MdmX conf 95 | Full FLuc ctr 52
O=C(CCN1C(=O)/C(=C/c2ccc(Cl)cc2)SC1=S)Nc1cccnc1	none
CCOC(=O)Cn1cnc2scc(-c3ccc(C)cc3)c2c1=O	none
CCN(CCNC(=O)C1CCN(Cc2nc(-c3cccc(Cl)c3)oc2C)CC1)c1ccccc1	Mdm2-MdmX inh 52 | Mdm2-MdmX conf 51 | Full FLuc ctr 61
CSc1ncccc1C(=O)N1CCCC(C(=O)c2ccc3ccccc3c2)C1 (centres undefined)	none
CC(C)C(=O)N[C@H]1CCC2C3CC=C4C[C@@H](O)CC[C@]4(C)C3CC[C@@]21C (some centres undefined)	none
Cc1ccccc1NS(=O)(=O)c1cc2c3c(c1)CC(=O)N3CCC2	none
Cc1cc(-n2c(SCC(=O)NCCC3=CCCCC3)nc3n[nH]c(C)c3c2=N)ccc1Cl	none
CCc1nnc(NC(=O)c2nc(S(=O)(=O)Cc3ccc(C)cc3)ncc2Cl)s1	Mdm2-MdmX inh 95 (no result: Beta cell apopt) | Mdm2-MdmX conf 80 | Full FLuc ctr 52
O=C(Nc1ccc(Nc2ccccc2)cc1)c1cc([N+](=O)[O-])ccc1Cl	Mdm2-MdmX inh 54 | Mdm2-MdmX conf inactive
CCOc1ccc(N2Cc3ccccc3C2)cc1	none
CCCCn1c(N)c(-c2nc3ccccc3s2)c2c([N+](=O)[O-])nn(CC)c(=O)c21	none
O=C(c1ccccc1)c1ccc(OCCCN2CCCC2)cc1	none
Cc1cc(C)n2nc(SCC(=O)NC(=O)c3ccc(OC(F)F)cc3)nc2n1	none
Cc1cc(C)c2nc(NNC(=O)c3ccc(S(=O)(=O)N4CCCCC4)cc3)sc2c1	Mdm2-MdmX inh 71.6 | Mdm2-MdmX conf 45.5 | Full FLuc ctr 47.2
CCN1CCN(Cc2ccc(NC(=O)c3ccc(C)c(NC(=O)c4csc(-c5ccncc5)n4)c3)cc2C(F)(F)F)CC1	none
O=C(N/N=C/c1ccccc1)c1ccc(NC(=O)c2ccc(F)cc2)cc1	none
COc1ccc2c(CC(=O)Nc3ccccc3N3CCOCC3)coc2c1	none
O=C(c1ccco1)N(Cc1ccc2c(c1)OCO2)Cc1cc2cc3c(cc2[nH]c1=O)OCO3	Mdm2-MdmX inh 60 | Mdm2-MdmX conf inactive
O=C(COc1ccc(/C=N/NC(=O)c2cc3ccccc3o2)cc1Br)Nc1ccccc1	Mdm2-MdmX inh 95 | Mdm2-MdmX conf inactive
CCN(Cc1ccccc1)S(=O)(=O)c1ccc(C(=O)N(CCCN(C)C)c2nc3cc(OC)ccc3s2)cc1	Mdm2-MdmX inh 50 | Mdm2-MdmX conf inactive
COc1ccc(C)cc1NC(=O)CCNS(=O)(=O)c1ccc2c(c1)CC(C)N2C(C)=O (centres undefined)	none (no result: Beta cell apopt)
CN(C)c1nc(NCc2ccccc2)nc(N/N=C/c2ccc(Br)cc2)n1	Mdm2-MdmX inh 90 | Mdm2-MdmX conf inactive
O=C(CCCN1C(=O)/C(=C/c2cccc(Br)c2)SC1=S)Nc1ccccn1	Mdm2-MdmX inh 69 | Mdm2-MdmX conf 84 | Full FLuc ctr inactive
O=C1[C@H]2[C@@H](c3ccc(F)cc3)N3C(=O)N(c4ccc(Br)cc4)C(=O)[C@@]3(Cc3ccccc3)[C@H]2C(=O)N1C1CCCCC1	Mdm2-MdmX inh 83.6 | Mdm2-MdmX conf 93.9 | Full FLuc ctr inactive
